Only some compounds are listed: those with a hit (about 5.4% of all), similar ones and a draw of the others.
ALR H2O2 inh: inhibitors of human ALR sulfhydryl oxidase, primary screen, biochemical, H2O2 detection, HRP-luminol luminescence, single point | FAD-linked sulfhydryl oxidase ALR (Homo sapiens), P55789 | purified ALR, DTT oxidation | inhibition, % (concentration not given with the values) | 290,000 tested, 3.8% active | AID 485317, 2010;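 active means mean replicate inhibition above about 79%, with every replicate also reaching it, limit read from the data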
Target sequence (P55789 whole entry, looked up): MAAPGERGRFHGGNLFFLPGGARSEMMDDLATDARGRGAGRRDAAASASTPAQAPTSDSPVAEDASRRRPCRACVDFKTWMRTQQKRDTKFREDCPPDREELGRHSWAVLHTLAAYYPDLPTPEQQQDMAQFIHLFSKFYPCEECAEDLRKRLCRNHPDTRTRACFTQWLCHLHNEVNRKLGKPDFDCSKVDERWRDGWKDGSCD
SMARCA2 activ: SMARCA2 (BRM) function activators, primary screen, cell-based, luminescence, high throughput. MG213 cells, MMTV-luciferase reporter, dexamethasone, overnight. activation, % at 9.1 µM. 370,000 tested, 1% active; in the data active means activation above about 7.8%;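 further: 0% = vehicle wells and 100% = reference activator wells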
PfM18AAP inh: PfM18AAP inhibitors, malaria aminopeptidase, primary screen, biochemical, QFRET, recombinant enzyme; AID 1822, 2009; H-Glu-NHMec fluorogenic cleavage; inhibition, % at 7.35 µM; 290,000 tested, 1.2% active;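 active means inhibition above the campaign mean inhibition over all tested compounds plus 3 SD, cut at about 28% in these data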;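 further: 0% = plate median of test compound wells and 100% = 2 mM ZnCl2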
GASC-1 inh: inhibitors of GASC-1 histone demethylase, primary screen, biochemical, fluorescence, DELFIA europium; Lysine-specific demethylase 4C (Homo sapiens), Q9H3R0; GST-JMJD2C(1-420) H3K9me3 demethylation; inhibition, % at 2.35 µM; 330,000 tested, 0.069% active;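 active means more than half of a compound's replicate wells show inhibition beyond 50%, single wells judged on their own value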;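 further: signal counts dimethyl H3K9 product captured on neutravidin plate; 0% = median of DMSO wells and 100% = 0.3 times that DMSO median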
Target sequence (Q9H3R0 1-420 limits assumed): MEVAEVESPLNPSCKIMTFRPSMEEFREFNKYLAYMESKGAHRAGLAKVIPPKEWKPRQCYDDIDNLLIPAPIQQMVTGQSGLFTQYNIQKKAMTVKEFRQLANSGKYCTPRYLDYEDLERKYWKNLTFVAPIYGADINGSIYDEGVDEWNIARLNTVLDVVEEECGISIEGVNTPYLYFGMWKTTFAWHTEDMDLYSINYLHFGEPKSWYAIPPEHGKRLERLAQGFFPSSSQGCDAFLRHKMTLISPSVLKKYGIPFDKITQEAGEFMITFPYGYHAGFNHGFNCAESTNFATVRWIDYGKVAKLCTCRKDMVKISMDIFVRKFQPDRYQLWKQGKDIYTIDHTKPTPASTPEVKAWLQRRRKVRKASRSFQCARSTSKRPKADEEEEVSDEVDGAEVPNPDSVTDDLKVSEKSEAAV
MIN6 prolif-1: inducers of MIN6 beta-cell proliferation, primary screen, ATP luminescence, uHTS | MIN6 cells proliferation, ATPlite luminescence, 48 h; cells starved in 0.2% serum; 100% = growth in 10% serum | proliferation, % at 10 µM | 330,000 tested, 0.29% active | AID 2380, 2010;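 active means compounds whose signal lies at least 3.5 SD above the mean of all wells on their plate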;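 further: 0% = DMSO-treated cells in low-serum medium and 100% = 10% serum control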
Granule exo inh: LAMP-1 surface exposure blockers, TALL-104 cells – cell-based, flow cytometry, MLPCN library, primary screen | TALL-104 LAMP-1 surface exposure; cells stimulated with thapsigargin and PMA | inhibition, % at 10 µM | 360,000 tested, 0.66% active;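 active means inhibition above about 55%, limit read from the data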
MIN6 prolif-2: inducers of beta-cell proliferation in MIN6, confirmation, MIN6 cells, mouse. 920 tested, under 10 active. proliferation increase, % at 50 µM. ATPlite luminescence, 48 h; cells kept in 0.2% serum; scaled between 0.2% and 10% serum. shares compounds with MIN6 prolif-1;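 active means proliferation increase above 40% at any of the four tested concentrations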
Numbers without * were called inactive; . = not tested or not shown; ! = not active in a repeat.

SMILES | ALR H2O2 inh | SMARCA2 activ | PfM18AAP inh | GASC-1 inh | MIN6 prolif-1 | Granule exo inh | MIN6 prolif-2
CC(C)C[C@H]1CNC(=O)C(=O)N1C[C@H]1CCCN1C[C@H](CC(C)C)N1C[C@H](CC(C)C)N(CCc2ccccc2)C(=O)C1=O | . | -4 | . | . | . | -1 | .
CCSc1nc(N)c(C#N)c(-c2ccco2)c1C#N | -1 | 2 | 5 | 25 | 14* | 2 | 5
Cc1c([N+](=O)[O-])c2ccc(O)cc2n1-c1ccccc1 | 5 | -5 | 6 | 1 | 15* | -3 | 8
O=C(N/N=C1\CCCc2ccccc21)c1ccccc1Cl | -3 | 1 | -8 | 0 | 0 | 2 | .
COc1cccc(C(C(=O)NC(C)(C)C)N(C(=O)CCC(=O)Nc2cc(C)on2)C(C)(C)C)c1OC (stereo unspecified) | 1 | -1 | -8 | -2 | 5.2* | -3 | -1
COc1cc(CC(NC(C)=O)C(=O)NC2CCN(c3c4c(nc5ncnn35)CCC4)CC2)cc(OC)c1 (stereo unspecified) | 2 | . | -3 | 14 | -2 | . | .
CC1(C)CN2C(=O)c3ccccc3C2(C)S1 (stereo unspecified) | -22 | -2 | 6 | -6 | 8.0* | -1 | 0
COc1ccc(OC(=O)COc2cc(C)ccc2C)cc1 | 11 | 1 | 6 | -1 | 6.1* | -1 | -1
CCOC(=O)c1ccccc1NC(=O)c1cccs1 | -2 | 7 | 3 | 10 | 7.4* | -2 | 4
CC(C)c1nc2n[nH]c(N)c2c2c1CCCC2 | 21 | -1 | -26 | 2 | 6.1* | 4 | 7
COc1ccc(Cn2c(C3CC3)nc3ccc(NC(=O)c4ccco4)cc3c2=O)cc1 | 2 | 1 | -9 | 30 | 5.5* | 19 | -5
COc1cccc(C(O)c2nc(-c3ccc(Cl)cc3)cs2)c1 (stereo unspecified) | . | -6 | . | . | . | -8 | .
Cc1ccc(NCCN(C)C)c2c(=O)c3cc(O)ccc3sc12 | . | 3 | . | . | . | 44 | .
COc1cccc(CNC(=O)[C@H]2CCCN2C(=O)[C@H]2CCCN2C(=O)N2CCOCC2)c1 | . | -1 | . | . | . | . | .
CCCn1c(=N)c(S(=O)(=O)c2ccc(F)cc2)cc2c(=O)n3ccccc3nc21 | 2 | -1 | 4 | 8 | 17* | -1 | -6
N#CCc1ccc(Oc2ncccn2)cc1 | -9 | 0 | -19 | -23 | 8.4* | 27 | 0
CCOC(=O)C1CCN(c2cc3c(cc2NC(=O)c2ccccc2Cl)n(C)c(=O)n3C)CC1 | -6 | -1 | 7 | -2 | 15* | 8 | -6
CCC(=O)Nc1ccc2nc(C3CC3)n(Cc3ccccc3)c(=O)c2c1 | 0 | 4 | 2 | -10 | -2 | -3 | .
NCCCn1c(C(=O)c2ccc(Cl)cc2)c2ccc([N+](=O)[O-])cc2[n+]1[O-] | -44 | 6 | . | 1 | -7 | 28 | .
CC(C)C[C@H]1COc2ccc(Cl)cc2S(=O)(=O)N1C[C@H](NC(=O)OC(C)(C)C)C(C)C | . | -1 | . | . | . | . | .
COc1cc(C=Nc2cccc([N+](=O)[O-])c2C)ccc1OC(C)=O | -4 | -1 | 20 | -2 | 6.4* | -6 | 0
COc1cccc(C(C(=O)NC(C)(C)C)N(C(=O)CCC(=O)Nc2cc(C)on2)C(C)C)c1OC (stereo unspecified) | . | -3 | -11 | 44 | 3 | 0 | .
COC(=O)C1=C(C)NC(C)=C([N+](=O)[O-])C1c1ccccc1C(F)(F)F (stereo unspecified) | -17 | -3 | 5 | 13 | 14*! | 5 | -6
Cc1cc(NC(=O)CCC(=O)N(CC(C)C)C(C(=O)NC(C)(C)C)c2ccccc2Cl)no1 (stereo unspecified) | 1 | -1 | -1 | 3 | 6.7* | -6 | -3
COC(=O)c1ccc(CO/N=C/c2ccc(OC)cc2OC)cc1 | -4 | 0 | 4 | 4 | 8.0* | 16 | 0
SMILES | ALR H2O2 inh | SMARCA2 activ | PfM18AAP inh | GASC-1 inh | MIN6 prolif-1 | Granule exo inh | MIN6 prolif-2
COC(=O)c1ccc(S(=O)(=O)NCc2cccc(OC)c2)n1C | 6 | 1 | -5 | 2 | 5.5* | -2 | 0
COC(=O)c1ccc(OC)c(OC2CCCC2)c1 | 3 | 3 | 2 | -3 | 6.6* | 0 | 3
Cc1ccc(-c2nn3c(C)nnc3s2)cc1NC(=O)COc1ccc(Cl)cc1 | . | 0 | 0 | -6 | 10.0* | 15 | -2
Cc1c(/C=C/C(=O)c2ccccc2)cnn1C | 28 | 4 | 5 | 1 | -2 | 0 | .
O=C(NCc1ccccc1)C1C(c2ccccc2)=Nc2ccccc2N1C(=O)c1cccnc1 (stereo unspecified) | . | -3 | . | . | . | 0 | .
CCC(C)Nc1nc(N)c([N+](=O)[O-])c(NCc2ccccc2)n1 (stereo unspecified) | 4 | -2 | 2 | 0 | 6.2* | 9 | -6
CC(C)Cc1nc2n[nH]c(N)c2c2c1CCC2 | 4 | 2 | -11 | -9 | 0.0* | -4 | 2
O=C(CN(Cc1ccccc1)C(=O)CNS(=O)(=O)c1ccc(Cl)cc1)NCC1CCCO1 (stereo unspecified) | 4 | -4 | 2 | 26 | 0.0* | -4 | 2
C[C@H](NC(=O)Cn1cncn1)c1ccccc1 | -9 | 4 | 2 | 20 | 2 | 4 | .
Cc1ccc2c(c1)=N/C(=N\c1[nH]c(O)c3ccccc13)N=2 | . | 3 | . | . | . | -5 | .
Cc1cc(C)c(S(=O)(=O)c2ccccc2)c(Cl)n1 | . | 0 | 3 | 6 | 4.9* | 2 | -1
CCc1nn(C(CC)C(=O)NCc2cccc(OC)c2OC)c(=O)c2cc3occc3n12 (stereo unspecified) | 2 | -4 | 2 | -3 | 14* | 19 | -6
Clc1ccc(-c2nnc(-c3cccnc3)o2)cc1 | -5 | 3 | -6 | -16 | -3 | -4 | .
COc1ccc(NC(=O)C2CC2)cc1OC1CCCC1 | -8 | . | -8 | -6 | 2 | -9 | .
Cc1ccc(-n2c(C)c([N+](=O)[O-])c3ccc(O)cc32)cc1 | -13 | -7 | 12 | 4 | 7.7* | . | -6
Cc1cc(C)c(C)c(S(=O)(=O)Nc2ccccc2C(=O)NCCCN2CCOCC2)c1C | 1 | -2 | -4 | 14 | 8.2* | -4 | -6
Clc1ccc(N2O[C@H]3C=C[C@@H]2C3)nc1 | . | . | . | . | . | 3 | .

From PubChem
